# High-throughput results: PubChem BioAssay, several laboratories
# Hits are enriched below; roughly 2.5% of the tested compounds scored in any of these assays.
# UBC13 polyUb: UBC13 polyubiquitin chain formation inhibitors, primary screen, biochemical, TR-FRET, uHTS | Ubiquitin-conjugating enzyme E2 N (Homo sapiens), P61088 | inhibition, % at 20 µM | 0.47% of 330,000 active; in the data active = inhibition above about 45%, passing the limit was not always enough; inconclusive = no clear call, values can overlap the other calls
# MEKK2 mut-MEK5: MEK5 binding signal on mutant MEKK2 PB1, primary screen, biochemical, multiplex bead flow cytometry, Alexa488-MEK5; AID 1530, 2009; 0.35% of 290,000 active; Alexa488-MEK5 binding to MEKK2 mutant; percent response, % at 10 µM; in the data active = percent response above about 24%, passing the limit was not always enough
# Rce1 inh: yeast Rce1p protease inhibitors, primary screen, biochemical, fluorescence, cell-free homogeneous; CAAX prenyl protease 2 (Saccharomyces cerevisiae (strain ATCC 204508 / S288c)), Q03530; yeast membranes, quenched prenylated peptide cleavage fluorescence; calls only; 0.27% of 290,000 active; AID 2563, 2010;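 active = fall in fluorescence gain of 50% or more versus controls, with final raw signal at or below 3038400; inconclusive = same 50% fall but final raw signal above 3038400; inactive = fall in fluorescence gain under 50%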;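 note: plate controls were neutral control wells for no effect and wells lacking membranes for full effect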
# MEKK2wt PB1 HTS: modulators of MEK5 binding to wildtype MEKK2, primary screen, biochemical, multiplex bead flow cytometry, Alexa488-MEK5; AID 1531, 2009; Alexa488-MEK5 binding to MEKK2 WT; actives lie on both sides; binding response (% of control), % at 10 µM; Mitogen-activated protein kinase kinase kinase 2 (Homo sapiens), Q9Y2U5; 1.1% of 290,000 active; in the data active = binding response below about 67% or above about 130%; inconclusive = no clear call, values can overlap the other calls; inactive = in between
# MEKK3 PB1 HTS: modulators of MEKK3-MEK5 PB1 binding, primary screen, biochemical, wildtype MEKK3, multiplex bead flow cytometry, Alexa488-MEK5. Mitogen-activated protein kinase kinase kinase 3 (Homo sapiens), Q99759. bead-based flow cytometry, Alexa488-MEK5 binding to MEKK3; actives lie on both sides; 0 = blocked by unlabeled MEK5, 100 = vehicle. binding response (% of control), % at 10 µM. 1.4% of 290,000 active. AID 1529, 2009;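 active = binding response more than 3 SD above or below the average of its plate-row segment, actives on both sides; inconclusive = wells at one plate position flagged as instrument error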;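 note: Alexa488 bead fluorescence after subtracting the streptavidin-only scavenger bead signal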
# Target sequence (Q99759 whole entry, looked up): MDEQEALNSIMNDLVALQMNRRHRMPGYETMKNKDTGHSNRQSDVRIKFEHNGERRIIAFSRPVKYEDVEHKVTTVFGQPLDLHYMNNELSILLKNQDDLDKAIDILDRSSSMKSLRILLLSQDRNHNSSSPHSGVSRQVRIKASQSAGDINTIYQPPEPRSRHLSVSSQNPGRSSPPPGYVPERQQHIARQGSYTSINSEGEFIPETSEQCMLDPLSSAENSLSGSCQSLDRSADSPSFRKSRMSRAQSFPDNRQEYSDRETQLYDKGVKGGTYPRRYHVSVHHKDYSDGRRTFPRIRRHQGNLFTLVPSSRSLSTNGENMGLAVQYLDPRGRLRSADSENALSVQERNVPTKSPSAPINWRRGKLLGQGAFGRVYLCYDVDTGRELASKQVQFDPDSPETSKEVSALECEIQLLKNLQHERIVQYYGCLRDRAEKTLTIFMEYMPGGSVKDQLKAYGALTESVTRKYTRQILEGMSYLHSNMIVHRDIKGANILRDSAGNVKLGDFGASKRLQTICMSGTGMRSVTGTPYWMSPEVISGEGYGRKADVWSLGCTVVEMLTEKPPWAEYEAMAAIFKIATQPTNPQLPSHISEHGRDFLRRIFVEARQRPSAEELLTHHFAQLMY
# Casp3 counter: CASP3 inhibitor validation, counterassay for project on UBE2N polyubiquitination blockers, biochemical, one dose. AID 488856, 2010. 4% of 1,400 active. Recombinant caspase-3, Caspase-Glo 3/7 luminescence, 60 min. inhibition, % at 20 µM. shares compounds with UBC13 polyUb;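 active = mean inhibition across replicates above about 26%, limit read from the data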;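 note: plate controls were DMSO with caspase-3 for no effect and DMSO wells lacking enzyme for full effect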
# UBC13 confirm: UBC13 polyubiquitination inhibitors, single-point retest, confirmation, biochemical, TR-FRET, single concentration; 68% of 1,400 active; shares compounds with UBC13 polyUb; inhibition, % at 10 µM; in the data active = inhibition above about 45%; inconclusive = no clear call, values can overlap the other calls
# Numbers without * were called inactive; i = inactive; ? = inconclusive; . = not tested or not shown.
SMILES,UBC13 polyUb,MEKK2 mut-MEK5,Rce1 inh,MEKK2wt PB1 HTS,MEKK3 PB1 HTS,Casp3 counter,UBC13 confirm
COC(=O)c1cccc(NC(=O)Cc2coc3cc(OC)ccc23)c1,48*,4,i,103,102,-3,53*
Cn1c(SCC(=O)NCc2ccc(F)cc2)ncc(C(=O)Nc2ccccc2)c1=O,60*,.,i,.,.,87*,53*
Cc1nc(Nc2cccc(C(C)O)c2)c2nnn(Cc3ccc(F)cc3)c2n1 (stereo unspecified),-1,-2,i,93,98,.,.
Cc1ccc(C(=O)NC(C)c2ccc(-n3ccnc3)cc2)cc1S(=O)(=O)N1CCOCC1 (stereo unspecified),73*,.,i,.,.,-1,102*
O=C(NC1CCS(=O)(=O)C1)c1cccc(S(=O)(=O)N2CCCC2)c1 (stereo unspecified),0,5,i,103,104,.,.
O=C1c2cccc3cccc(c23)C(=O)N1CC1CCN(CC(O)COCc2ccc3c(c2)OCO3)CC1 (stereo unspecified),95*,0,i,128,105,-5,103*
COc1ccc(-c2nnc(-c3ccc(N(C)C)cc3)o2)cc1,9,1,i,101,98,.,.
O=C(COC(=O)c1ccc(S(=O)(=O)N2CCOCC2)cc1)NCc1cccs1,1,0,i,101,100,.,.
CNc1nc(N)nc(OC(C(F)(F)F)C(F)(F)F)n1,8,-9,i,94,95,.,.
CCOc1ccc(NC(=O)CCCOc2cc(=O)n(C)c3ccccc23)cc1,74*,3,i,110,109,4,76*
C#CCOCCOCCOCCNc1nc(N2CCN(C(=O)CCCCCCCCCCNC(=O)[C@@H](CCC(=O)O)n3cc(CCCCCN)nn3)CC2)nc(N2CCN(C(=O)CCCCCCCCCCNC(=O)[C@H](CO)n3cc(CCCCCN)nn3)CC2)n1,102*,.,.,.,.,-4,74*
Cc1ccc(S(=O)(=O)n2cc(C=O)c3ccccc32)cc1,83*,1,i,98,99,5,85*
C#CCOCCOCCOCCNc1nc(N2CCN(C(=O)[C@H](CCCCN)n3cc(CN)nn3)CC2)nc(N2CCN(C(=O)[C@H](CCC(=O)O)n3cc([C@@H](N)CCCCN)nn3)CC2)n1,105*,.,.,.,.,-3,114*
CC(C)(C)n1nc2c(c1NC(=O)COc1ccc(F)cc1)CS(=O)(=O)C2,-2,10,i,115,104,.,.
COc1cc([C@@H]2C[C@H]3CN(c4ccccc4)C(=O)[C@]34CCCN24)cc(OC)c1OC,0,-1,i,95,97,.,.
CCCc1nnc(NC(=O)c2nc(S(=O)(=O)Cc3ccc(C)cc3)ncc2Cl)s1,59*,0,i,95,96,0,54*
COc1ccc2[nH]cc(CCNC(=O)C3CCCCC3)c2c1,6,2,i,105,100,.,.
CC(=O)Nc1ccc(NC(=O)CSc2ncc(C(=O)Nc3ccc(Cl)cc3)c(=O)n2C)cc1,55*,.,i,.,.,97*,30
CC1CN(S(=O)(=O)c2ccc(C(=O)N(CCCN(C)C)c3nc4cc5c(cc4s3)OCCO5)cc2)CC(C)O1 (stereo unspecified),20,.,i,.,.,.,.
CC(=O)c1cn(Cc2ccccc2)c(=O)[nH]c1=O,6,-4,i,95,93,.,.
COc1ccc(S(=O)(=O)NNC(=O)c2ccc(-n3c(C)ccc3C)cc2)cc1,3,2,.,99,103,.,.
CCN1C(=O)CC(c2ccccc2)N(C2CCCC2)c2nc(Nc3ccc(C(=O)NC4CCN(C)CC4)cc3OC)ncc21 (stereo unspecified),61*,.,.,.,.,1,41
C#CCOCCOCCOCCNc1nc(N2CCN(C(=O)CCCCCCCCCCNC(=O)[C@@H](CCSC)n3cc(CCO)nn3)CC2)nc(N2CCN(C(=O)CCCCCCCCCCNC(=O)[C@H](CCC(=O)O)n3cc(CCCCCN)nn3)CC2)n1,102*,.,.,.,.,0,77*
Oc1ccc(C2=NNC(=NCc3ccc4c(c3)OCO4)SC2)c(O)c1,45*,0,i,102,126,0,72*
CN(C)CCN1C(=O)NC(C)(c2ccc([N+](=O)[O-])cc2)C1=O (stereo unspecified),-12,-11,i,85,98,.,.
Cc1oc(S(=O)(=O)N2CCCCC2)cc1NC(=O)Nc1ccc(F)cc1,-5,-6,.,94,95,.,.
Cn1c(=O)cc(OCCCC(=O)NCCN2CCN(c3ccccc3F)CC2)c2ccccc21,57*,5,i,113,109,0,38
Oc1ccc(NC(=S)N=Nc2c(O)[nH]c3ccccc23)cc1,92*,-2,i,99,100,6,103*
O=C1Nc2cc(C(=O)NCCCN3CCOCC3)ccc2S/C1=C/c1cccc(Cl)c1,57*,16,i,147*,102,9,72*
CCOC(=O)CSc1nc2ccccc2c(=O)n1CCCCCC(=O)NCc1ccco1,47*,-3,i,95,95,-1,47*
